# This is part of a sample that, as a whole, favours compounds with a hit. Of some 83,000 tested, about 20% had one in any assay.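 Interpretation: 100, growth as untreated; towards 0, rising growth inhibition; 0, no net growth; 0 to -100, cell death. Compounds scoring below 10 were considered active.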 Values without a mark were called inactive. Calls of active or inactive are those of the source.
# Legend:
# Assay in all cases: NCI-60 one-dose screen, 48 h (100 = growth as untreated, 0 = no growth, -100 = all killed)
# Settings in all cases: 10 µM unless noted
# [1] = system: NCI-H23 lung
# [2] = system: NCI-H226 lung
# [3] = system: NCI-H322M lung
# [4] = system: HOP-62 NSCLC
# [5] = system: NCI-H460 lung
# [6] = system: HOP-92 NSCLC
# [7] = system: NCI-H522 lung
# [8] = system: A549/ATCC NSCLC
# [9] = system: 786-0 renal
# [10] = system: COLO 205 colon
SMILES,growth [1],growth [2],growth [3],growth [4],growth [5],growth [6],growth [7],growth [8],growth [9],growth [10]
N#CC1=C(N)Oc2ccc3ccccc3c2C1c1ccc([N+](=O)[O-])cc1 (stereo not given),78.2%,87.4%,89.3%,81.8%,93.3%,121%,73.5%,93.7%,88.1%,102%
COc1ccc(/C=C2\COc3ccc(O)cc3C2=O)cc1,109%,104%,100%,103%,104%,110%,37.7%,97.8%,92.2%,110%
O=C1Nc2c(C(=O)O)cccc2/C1=N/c1n[nH]c(=S)s1,87.8%,86.2%,95.6%,79.7%,93.4%,96.1%,81.1%,85.5%,91.3%,118%
O=C1/C(=C/c2ccccc2F)CN(C(=O)C(Cl)Cl)C/C1=C\c1ccccc1F,-33.2% (active),39.4%,-18.5% (active),13.8%,-74.2% (active),-27.9% (active),-49.8% (active),-2.28% (active),-71.9% (active),-57.6% (active)
O=C(NNc1cnccn1)c1nc2cc(F)ccc2n2cccc12,25.4%,14.1%,18%,15%,2.78% (active),34.9%,-2.38% (active),11.1%,28.6%,7.25% (active)
Cc1nn(-c2cc(NC3CCC(O)CC3)c3c(=O)[nH]c(CCC(F)(F)F)cc3c2)c2c1C(=O)CC(C)(C)C2 (stereo not given),20.3%,67.8%,56.5%,44%,21%,54.5%,49.5%,38.8%,43.9%,36.9%
C=CC(=O)Nc1ccc(Oc2nccc(Nc3nnc(-c4ccc(C)cc4)s3)n2)cc1,79.9%,86.2%,98.7%,83.5%,59.9%,72.4%,24.3%,77%,70.8%,100%
Cc1c(CN)cc(-c2ccc(Cl)cc2)n1-c1ccccc1,73.8%,38.4%,88.4%,91.6%,75.5%,90.1%,68%,75.2%,90.8%,110%
C=C(C)[C@@H]1CCC[C@]2(C(=O)N3CCN(C)CC3)CC[C@]3(C)[C@@H](CC[C@@H]4[C@@]5(C)CC/C(=N\NC(=O)c6ccncc6)C(C)(C)[C@@H]5CC[C@]43C)[C@@H]12,93.3%,101%,93.7%,96.9%,88%,107%,98.3%,99.5%,93.6%,99.1%
NC(=O)c1c(NC(=O)c2cccc(C(F)(F)F)c2)sc2c1CCC(=O)C2,-2.9% (active),34.2%,61.6%,28.2%,5.67% (active),-45.1% (active),-37.6% (active),17%,17.8%,-51.2% (active)
NS(=O)(=O)c1ccc(NC(=O)/C(=C\c2ccc(Cl)cc2Cl)NC(=O)c2ccccc2)cc1,107%,103%,102%,95.7%,105%,87%,80.3%,105%,104%,110%
COc1cc2nc3sc(C(=O)Nc4ccc(C(=O)OC(C)C)cc4)c(C(=O)Nc4ccc(Cl)cc4C)n3c(=O)c2cc1OC,72.1%,103%,68.5%,67.2%,22.7%,32.5%,98.7%,52%,53.6%,45.8%
O=C(Nc1ccccc1[N+](=O)[O-])c1ccc(Cl)c(Cl)c1,86.6%,79.9%,101%,102%,93.4%,69.7%,69.9%,104%,105%,110%
Nc1nc(N)c2c(n1)NC(c1cccc(Nc3ccnc4cc(C(F)(F)F)ccc34)c1)CC(c1ccc(Br)cc1)=N2 (stereo not given),66.3%,93.9%,96.1%,58.2%,29.9%,42.8%,48.8%,45.9%,68.9%,34%
CN(Cc1ccccc1)c1nc(Cl)c(C2CC(c3ccccc3)=NN2c2ccccc2)s1 (stereo not given),88.3%,89%,97.6%,84.5%,101%,86%,77.8%,85.7%,93.9%,105%
CC1(C)N=C(N)N=C(N)N1c1ccc(CCCCc2ccccc2)c(Cl)c1,6.38% (active),34.7%,31.6%,21.7%,4.96% (active),19.3%,-6.62% (active),15.9%,16.3%,-75.8% (active)
Cc1c2cccnc2c(C)c2c1c1cc(CO)ccc1n2C,30.6%,-33.4% (active),26.8%,30.5%,0.162% (active),32.9%,30.3%,20.9%,22.6%,19.1%
S=c1[nH]c(=S)c2c(-c3ccccc3)c(-c3ccccc3)oc2[nH]1,97.8%,92.7%,118%,92.6%,108%,100%,97.5%,95.7%,103%,120%
CNC1=CC(=O)c2c(C(=O)OC)c(C)[n+]([O-])c(C)c2C1=O,40%,82.1%,71.9%,97.9%,28.2%,106%,23.3%,55.3%,97.9%,8.07% (active)
COc1ccc(/C=C/C(c2cc(OC)c(OC)c(OC)c2)n2ccnc2)cc1O (stereo not given),55.7%,88.4%,45.8%,47.2%,16.5%,30.5%,24.6%,29.1%,34%,89.8%
CC1(C)CC[C@]2(CO)CC[C@]3(C)[C@H](CC[C@@H]4[C@@]5(C)CCCNC(C)(C)[C@@H]5CC[C@]43C)[C@H]2[C@H]1O,88.1%,103%,93.8%,98%,11.7%,83.8%,92.1%,73%,96.7%,0.611% (active)
Cc1ccc(C=C2C(=O)NC(=O)NC2=O)cc1,102%,105%,110%,92.1%,108%,110%,85.9%,87.8%,107%,98.3%
CN1CCN(C(=O)C(C)(C)c2ccc(C(=O)Nc3cn4cc(-c5ccncc5)ccc4n3)cc2)CC1,10.1%,9.69% (active),17%,4.05% (active),10.8%,3.02% (active),-1.24% (active),10.2%,-19.9% (active),2.48% (active)
CCN1CCN(CC(=O)Nc2ccc(-c3cn4c(n3)sc3cc(Oc5ccnc(C(=O)NC)c5)ccc34)cc2)CC1,97.1%,105%,75.9%,66.1%,48.7%,54.6%,83.7%,78.2%,75.3%,51.8%
COc1cc(C(=O)c2c(-c3ccccc3)oc3c(OC)cccc23)cc(OC)c1OC,23.8%,8.39% (active),46.2%,30%,3.18% (active),-1.18% (active),13.9%,17%,9.22% (active),-15.7% (active)
FC(F)(F)c1ccc(Cn2cc(CSc3nc4ccccc4s3)nn2)cc1,97.6%,83.1%,94.4%,89%,102%,85.4%,88.2%,90.1%,98.1%,103%
CN(C)c1ccc(/C=C(\C#N)c2cc3ccccc3[nH]2)cc1,28.4%,70.8%,38.4%,28.7%,13.3%,26.4%,-9.55% (active),41.4%,32.9%,4% (active)

# From PubChem BioAssay (NCI)
